# Inconclusive results are not listed. A call without a number means that no potency is given here. Activity calls are given as the source filed them. The call rests on the fitted dose curve; in most records, active means well fitted inhibition curve with a large enough effect; inconclusive means small, poorly fitted or top-dose-only effect; inactive means flat fitted curve, though single readings scatter.
# Tested on: CP247
# Experiment: qHTS profiling for inhibitors of Plasmodium falciparum proliferation (AID 504749); further: nearly all actives have a fitted effect of over 60% in size
# Settings: P. falciparum in erythrocytes, SYBR Green DNA, 72 h; series mostly up to 28.7 µM
# In short: (§1)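 Readout was DNA-dye fluorescence from lysed cultures, ex 485/em 535 nm. Parasitized red cells had grown 72 h with compound; data scaled between 0.29 uM artemisinin and DMSO wells and corrected using vehicle-only plates.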
# Potency means the concentration at half of the fitted maximal effect.
row,SMILES,Potency
1,Cc1ncc([N+](=O)[O-])n1CC(C)O (centres undefined),inactive
2,C[C@]12CCC(=O)C=C1CC[C@@H]1[C@H]2[C@@H](O)C[C@@]2(C)[C@H]1CC[C@]2(O)C(=O)CO,inactive
3,Oc1ccc(OCc2ccccc2)cc1,inactive
4,CCCc1cc(=O)[nH]c(=S)[nH]1,inactive
5,O=C(O)c1cc(=O)c2c(OCC(O)COc3cccc4oc(C(=O)O)cc(=O)c34)cccc2o1,inactive
6,CC1(C)CCC(C)(C)c2cc(NC(=O)c3ccc(C(=O)O)cc3)ccc21,inactive
7,CN(C)C(=O)COC(=O)Cc1ccc(OC(=O)c2ccc(N=C(N)N)cc2)cc1,inactive
8,C=C(c1ccc(C(=O)O)cc1)c1cc2c(cc1C)C(C)(C)CCC2(C)C,inactive
9,CS(=O)(=O)OCCCCOS(C)(=O)=O,inactive
10,O=C(O)c1cccc(-c2noc(-c3ccccc3F)n2)c1,inactive
11,O=C(CS(=O)Cc1ccco1)NCC=CCOc1cc(CN2CCCCC2)ccn1 (centres undefined),inactive
12,CC(C)(S)[C@@H](N)C(=O)O,inactive
13,Cc1c(OCC(F)(F)F)ccnc1CS(=O)c1nc2ccccc2[nH]1 (centres undefined),inactive
14,O=P(O)(O)C(O)(Cn1ccnc1)P(=O)(O)O,inactive
15,O=C(O)CCNC(=O)c1ccc(N=Nc2ccc(O)c(C(=O)O)c2)cc1,inactive
16,CC(S)C(=O)NCC(=O)O (centres undefined),inactive
17,CCC(C)(Oc1ccc(C2(c3ccc(OC(C)(CC)C(=O)O)cc3)CCCCC2)cc1)C(=O)O (centres undefined),inactive
18,CC1(C)NC(=O)N(c2ccc([N+](=O)[O-])c(C(F)(F)F)c2)C1=O,inactive
19,CNC[C@H](O)c1ccc(O)c(O)c1,inactive
20,C[C@H](Cn1cnc2c(N)ncnc21)OCP(=O)(O)O,inactive
21,CCCCN(CCCC)CCC(O)c1cc2c(Cl)cc(Cl)cc2c2cc(C(F)(F)F)ccc12 (centres undefined),17.8 nM (active)
22,Cc1cc(=O)c2c(O)c3c(O)cc(=O)c4c3c3c(cc(O)c1c23)C(C)(C)C=4O,1780 nM (active)
23,Cc1cc2cc3c(C)cc(=O)oc3c(C)c2o1,inactive
24,Nc1cccc2c1CN(C1CCC(=O)NC1=O)C2=O (centres undefined),inactive
25,Nc1ccn([C@@H]2O[C@H](CO)[C@@H](O)C2O)c(=O)n1 (some centres undefined),inactive
26,COc1cc2c(cc1OC)C1CC(=O)C(CC(C)C)CN1CC2 (centres undefined),inactive
27,Nc1nc(Cl)nc2c1ncn2[C@H]1C[C@H](O)[C@@H](CO)O1,inactive
28,CCOC(=O)c1c(C)n(C)c2ccc(O)cc12,inactive

# Tested on: CP250
# Experiment: as above
# Settings: P. falciparum in erythrocytes, SYBR Green DNA, 72 h; series mostly up to 28.7 µM
# In short: as §1
row,SMILES,Potency
1,Cc1ncc([N+](=O)[O-])n1CC(C)O (centres undefined),inactive
2,C[C@]12CCC(=O)C=C1CC[C@@H]1[C@H]2[C@@H](O)C[C@@]2(C)[C@H]1CC[C@]2(O)C(=O)CO,inactive
3,Oc1ccc(OCc2ccccc2)cc1,inactive
4,CCCc1cc(=O)[nH]c(=S)[nH]1,inactive
5,O=C(O)c1cc(=O)c2c(OCC(O)COc3cccc4oc(C(=O)O)cc(=O)c34)cccc2o1,inactive
6,CC1(C)CCC(C)(C)c2cc(NC(=O)c3ccc(C(=O)O)cc3)ccc21,inactive
7,CN(C)C(=O)COC(=O)Cc1ccc(OC(=O)c2ccc(N=C(N)N)cc2)cc1,inactive
8,C=C(c1ccc(C(=O)O)cc1)c1cc2c(cc1C)C(C)(C)CCC2(C)C,inactive
9,CS(=O)(=O)OCCCCOS(C)(=O)=O,inactive
10,O=C(O)c1cccc(-c2noc(-c3ccccc3F)n2)c1,inactive
11,O=C(CS(=O)Cc1ccco1)NCC=CCOc1cc(CN2CCCCC2)ccn1 (centres undefined),inactive
12,CC(C)(S)[C@@H](N)C(=O)O,inactive
13,Cc1c(OCC(F)(F)F)ccnc1CS(=O)c1nc2ccccc2[nH]1 (centres undefined),inactive
14,O=P(O)(O)C(O)(Cn1ccnc1)P(=O)(O)O,inactive
15,O=C(O)CCNC(=O)c1ccc(N=Nc2ccc(O)c(C(=O)O)c2)cc1,inactive
16,CC(S)C(=O)NCC(=O)O (centres undefined),inactive
17,CCC(C)(Oc1ccc(C2(c3ccc(OC(C)(CC)C(=O)O)cc3)CCCCC2)cc1)C(=O)O (centres undefined),inactive
18,CC1(C)NC(=O)N(c2ccc([N+](=O)[O-])c(C(F)(F)F)c2)C1=O,inactive
19,CNC[C@H](O)c1ccc(O)c(O)c1,inactive
20,C[C@H](Cn1cnc2c(N)ncnc21)OCP(=O)(O)O,inactive
21,CCCCN(CCCC)CCC(O)c1cc2c(Cl)cc(Cl)cc2c2cc(C(F)(F)F)ccc12 (centres undefined),31.6 nM (active)
22,Cc1cc(=O)c2c(O)c3c(O)cc(=O)c4c3c3c(cc(O)c1c23)C(C)(C)C=4O,1410 nM (active)
23,Cc1cc2cc3c(C)cc(=O)oc3c(C)c2o1,inactive
24,Nc1cccc2c1CN(C1CCC(=O)NC1=O)C2=O (centres undefined),inactive
25,Nc1ccn([C@@H]2O[C@H](CO)[C@@H](O)C2O)c(=O)n1 (some centres undefined),inactive
26,COc1cc2c(cc1OC)C1CC(=O)C(CC(C)C)CN1CC2 (centres undefined),inactive
27,Nc1nc(Cl)nc2c1ncn2[C@H]1C[C@H](O)[C@@H](CO)O1,inactive
28,CCOC(=O)c1c(C)n(C)c2ccc(O)cc12,inactive

# Tested on: CP252
# Experiment: as above
# Settings: P. falciparum in erythrocytes, SYBR Green DNA, 72 h; series mostly up to 28.7 µM
# In short: as §1
row,SMILES,Potency
1,Cc1ncc([N+](=O)[O-])n1CC(C)O (centres undefined),inactive
2,C[C@]12CCC(=O)C=C1CC[C@@H]1[C@H]2[C@@H](O)C[C@@]2(C)[C@H]1CC[C@]2(O)C(=O)CO,inactive
3,Oc1ccc(OCc2ccccc2)cc1,inactive
4,CCCc1cc(=O)[nH]c(=S)[nH]1,inactive
5,O=C(O)c1cc(=O)c2c(OCC(O)COc3cccc4oc(C(=O)O)cc(=O)c34)cccc2o1,inactive
6,CC1(C)CCC(C)(C)c2cc(NC(=O)c3ccc(C(=O)O)cc3)ccc21,inactive
7,CN(C)C(=O)COC(=O)Cc1ccc(OC(=O)c2ccc(N=C(N)N)cc2)cc1,inactive
8,C=C(c1ccc(C(=O)O)cc1)c1cc2c(cc1C)C(C)(C)CCC2(C)C,inactive
9,CS(=O)(=O)OCCCCOS(C)(=O)=O,inactive
10,O=C(O)c1cccc(-c2noc(-c3ccccc3F)n2)c1,inactive
11,O=C(CS(=O)Cc1ccco1)NCC=CCOc1cc(CN2CCCCC2)ccn1 (centres undefined),inactive
12,CC(C)(S)[C@@H](N)C(=O)O,inactive
13,Cc1c(OCC(F)(F)F)ccnc1CS(=O)c1nc2ccccc2[nH]1 (centres undefined),inactive
14,O=P(O)(O)C(O)(Cn1ccnc1)P(=O)(O)O,inactive
15,O=C(O)CCNC(=O)c1ccc(N=Nc2ccc(O)c(C(=O)O)c2)cc1,inactive
16,CC(S)C(=O)NCC(=O)O (centres undefined),inactive
17,CCC(C)(Oc1ccc(C2(c3ccc(OC(C)(CC)C(=O)O)cc3)CCCCC2)cc1)C(=O)O (centres undefined),inactive
18,CC1(C)NC(=O)N(c2ccc([N+](=O)[O-])c(C(F)(F)F)c2)C1=O,inactive
19,CNC[C@H](O)c1ccc(O)c(O)c1,inactive
20,C[C@H](Cn1cnc2c(N)ncnc21)OCP(=O)(O)O,inactive
21,CCCCN(CCCC)CCC(O)c1cc2c(Cl)cc(Cl)cc2c2cc(C(F)(F)F)ccc12 (centres undefined),15.8 nM (active)
22,Cc1cc(=O)c2c(O)c3c(O)cc(=O)c4c3c3c(cc(O)c1c23)C(C)(C)C=4O,1260 nM (active)
23,Cc1cc2cc3c(C)cc(=O)oc3c(C)c2o1,inactive
24,Nc1cccc2c1CN(C1CCC(=O)NC1=O)C2=O (centres undefined),inactive
25,Nc1ccn([C@@H]2O[C@H](CO)[C@@H](O)C2O)c(=O)n1 (some centres undefined),inactive
26,COc1cc2c(cc1OC)C1CC(=O)C(CC(C)C)CN1CC2 (centres undefined),inactive
27,Nc1nc(Cl)nc2c1ncn2[C@H]1C[C@H](O)[C@@H](CO)O1,inactive
28,CCOC(=O)c1c(C)n(C)c2ccc(O)cc12,inactive
